HCV NS3h FP – hepatitis C NS3 helicase inhibition, primary screen; inhibition, % at 100 µM; AID 687043; NS3h Cy5-dT15 DNA binding, fluorescence polarization; actives 1.6% (n = 16,000);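 active = inhibition above the average over every tested compound plus 3 SD, cut at about 40% in these data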
Cy5 interf NS3h – enhances or quenches Cy5 fluorescence in NS3h assay; fluorescence interference ratio at 100 µM; AID 720488; actives 6% (n = 16,000); Cy5-dT15 DNA with NS3h, fluorescence interference; actives lie on both sides; signal over control mean, under 1 quenches;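 active = compound fluorescence over control fluorescence at most 0.8, a quencher, or at least a set upper limit, an enhancer; inactive = ratio between 0.8 and the set upper limit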
An asterisk follows results filed as active. This is a sample that favours compounds with a hit; in the whole collection about 6.9% have one here.

For CCOP(=O)(OCC)/C(=C(\NC(=O)c1ccccc1)C(=O)Nc1ccc(Cl)cn1)c1ccccc1 the results were HCV NS3h FP 14 and Cy5 interf NS3h 1.2.
Screening CCOC(=O)C1=C(C)NC(C)=C(C(=O)OC)C1c1cc(Cl)cc(Cl)c1OC (stereo not given) returned HCV NS3h FP 0 and Cy5 interf NS3h 0.79*.
Screening CCCc1cc(=O)n2[nH]c(-c3ccc(F)cc3)cc2n1 returned HCV NS3h FP 0 and Cy5 interf NS3h 0.87.
Screening CCN(CC)c1ccc(-n2c(O)c(C=C3C=Nc4ccccc43)sc2=S)cc1 returned HCV NS3h FP 20 and Cy5 interf NS3h 1.1.
`O=C1C=C(Nc2ccccc2)C(=O)N1c1ccccc1Cl` gave HCV NS3h FP 11 and Cy5 interf NS3h 1.
For CC(=O)Nc1ccc(NC(NC(=O)c2cccc(I)c2)C(Cl)(Cl)Cl)cc1 (stereo not given) the results were HCV NS3h FP 11 and Cy5 interf NS3h 0.94.
`COC(=O)c1ccc(C(=O)OC)c(NC(=O)c2c(Cl)cccc2Cl)c1` gave HCV NS3h FP 19 and Cy5 interf NS3h 1.1.
`CC(=O)NC1=NC(=O)/C(=C/c2cc(Cl)ccc2OCc2c(F)cccc2Cl)S1` gave HCV NS3h FP 5 and Cy5 interf NS3h 0.77*.
For COc1ccc(/C=C/C(=O)NC(=S)n2cnc3ccccc32)cc1OC the results were HCV NS3h FP 3 and Cy5 interf NS3h 1.
CN1CCN(C(=O)/C(=C\c2ccc(O)cc2)NC(=O)c2ccccc2)CC1 was read as HCV NS3h FP -1 and Cy5 interf NS3h 1.1.
CC(C)c1ccc(/C=C(\NC(=O)c2ccccc2)C(=O)NC2CCS(=O)(=O)C2)cc1 (stereo not given) was read as HCV NS3h FP 10 and Cy5 interf NS3h 0.86.
Screening O=C(CN(c1cccc([N+](=O)[O-])c1)S(=O)(=O)c1ccccc1)NCCSc1ccc(Cl)cc1 returned HCV NS3h FP 24 and Cy5 interf NS3h 0.72*.
CCOc1ccc(C(=O)Nc2ccc3c4c(cccc24)CC3)cc1[N+](=O)[O-] was read as HCV NS3h FP 2 and Cy5 interf NS3h 0.92.
Screening O=C(c1nn2c(c1Br)NC(c1cccs1)CC2C(F)(F)F)N1CCCC1 (stereo not given) returned HCV NS3h FP 15 and Cy5 interf NS3h 0.51*.
COc1ccc2c(c1)C(NC(=O)C(F)(F)F)CC2=O (stereo not given) was read as HCV NS3h FP -2 and Cy5 interf NS3h 0.62*.
`O=C(Nc1cccc(Cl)c1)c1cc2nc(-c3ccc4c(c3)OCO4)cc(C(F)(F)F)n2n1` gave HCV NS3h FP -10 and Cy5 interf NS3h 0.67*.
Screening C=CCN1C(=O)/C(=C\c2ccc(Br)c([N+](=O)[O-])c2)SC1=S returned HCV NS3h FP 18 and Cy5 interf NS3h 0.65*.
`CC(C)(C)c1ccc(OCC(=O)Nc2cccc(OC(F)(F)F)c2)cc1` gave HCV NS3h FP 7 and Cy5 interf NS3h 1.
`CCOc1cc(/C=N\N2C(=O)/C(=C/c3ccc(O)c(OCC)c3)SC2=S)ccc1O` gave HCV NS3h FP 3 and Cy5 interf NS3h 1.
For N#CCC(=O)N/N=C\c1ccc(O)cc1O the results were HCV NS3h FP 11 and Cy5 interf NS3h 1.1.
For COc1ccc(/C=C/C(=O)N2CCOCC2)cc1Br the results were HCV NS3h FP 2 and Cy5 interf NS3h 0.67*.
O=C(O)CCCCCN1C(=O)C(=O)C(=C(O)c2ccc([N+](=O)[O-])cc2)C1c1ccc(O)cc1 (stereo not given) was read as HCV NS3h FP 9 and Cy5 interf NS3h 1.1.
`O=C(CSc1ccccc1C(=O)O)Nc1ccccc1` gave HCV NS3h FP 2 and Cy5 interf NS3h 0.97.
`CCc1cc2c(C)c(CC)c(=O)oc2cc1OCC(C)=O` gave HCV NS3h FP -4 and Cy5 interf NS3h 1.
For O=C(NCC(c1ccccc1)c1ccccc1)Nc1cccc(Cl)c1 the results were HCV NS3h FP 3 and Cy5 interf NS3h 1.
`O=c1cc(-c2ccccc2)nc2cc(-c3cccc(Cl)c3)[nH]n12` gave HCV NS3h FP -58 and Cy5 interf NS3h 1.2*.
For Cc1cc(C)n(C(=O)CNC(=O)c2ccc(Cl)cc2)n1 the results were HCV NS3h FP 3 and Cy5 interf NS3h 0.98.
CC(C)(C)OC(=O)COc1ccc2c3c(c(=O)oc2c1)CCC3 was read as HCV NS3h FP 6 and Cy5 interf NS3h 1.
O=[N+]([O-])c1ccccc1NC(=NS(=O)(=O)c1ccc(Cl)cc1)c1ccccc1 was read as HCV NS3h FP 20 and Cy5 interf NS3h 0.69*.
`Nc1cccc(NC(=O)c2ccco2)c1` gave HCV NS3h FP -3 and Cy5 interf NS3h 0.96.
`CCOc1ccc(C(=O)Nc2ccc(C)cc2[N+](=O)[O-])cc1Cl` gave HCV NS3h FP 7 and Cy5 interf NS3h 1.
For COc1ccc(C2C(=C(O)c3ccc(C)cc3)C(=O)C(=O)N2c2nncs2)cc1 (stereo not given) the results were HCV NS3h FP 7 and Cy5 interf NS3h 1.
For O=C(NCc1ccccc1)c1nn2c(c1Br)NC(c1cccs1)CC2C(F)(F)F (stereo not given) the results were HCV NS3h FP 10 and Cy5 interf NS3h 0.99.
N#CC1=C(N)NC(SCC(=O)c2ccc(Cl)cc2)=C(C#N)C12CCCCC2 was read as HCV NS3h FP 13 and Cy5 interf NS3h 1.
O=C(O/N=C\c1ccc([N+](=O)[O-])cc1)c1cccs1 was read as HCV NS3h FP 3 and Cy5 interf NS3h 0.75*.
CC(NS(=O)(=O)c1ccc([N+](=O)[O-])cc1)C(=O)O (stereo not given) was read as HCV NS3h FP -9 and Cy5 interf NS3h 0.88.
Cc1ccc(OCC(=O)Nc2cc3nn(-c4ccc(C)cc4)nc3cc2C)cc1 was read as HCV NS3h FP 4 and Cy5 interf NS3h 1.1.
For CCC(C(=O)Nc1cccc(C)c1)c1ccccc1 (stereo not given) the results were HCV NS3h FP 10 and Cy5 interf NS3h 0.96.
Cc1cc(/C=C2\C(=O)NC(=S)N(c3ccccc3)C2=O)c(C)n1-c1cccnc1 was read as HCV NS3h FP 15 and Cy5 interf NS3h 1.2*.
Screening O=CN1CCN(c2nc(-c3ccccc3)c3cc(Cl)ccc3n2)CC1 returned HCV NS3h FP -33 and Cy5 interf NS3h 1.1.
Screening COc1ccc(CCNC(=O)CN(c2cccc([N+](=O)[O-])c2)S(=O)(=O)c2ccccc2)cc1OC returned HCV NS3h FP 14 and Cy5 interf NS3h 1.
For COCCN1C(=O)/C(=C\c2ccco2)SC1=S the results were HCV NS3h FP 12 and Cy5 interf NS3h 0.98.
CCOc1ccc(C(=O)Nc2cc3nn(-c4ccc(OC)cc4)nc3cc2C)cc1 was read as HCV NS3h FP 8 and Cy5 interf NS3h 1.
CCc1ccc(NC(=O)C(=O)NCC2CCCO2)cc1 (stereo not given) was read as HCV NS3h FP 18 and Cy5 interf NS3h 0.75*.
Cn1ccnc1SCC(=O)Nc1cccc(C(F)(F)F)c1 was read as HCV NS3h FP 10 and Cy5 interf NS3h 0.76*.
Screening O=C(c1ccccc1Br)N1N=C(c2ccccc2)CC1(O)C(F)(F)F (stereo not given) returned HCV NS3h FP 5 and Cy5 interf NS3h 0.79*.
`O=C(c1nn2c(C(F)(F)F)cc(-c3ccccc3)nc2c1Cl)N1CCCC1` gave HCV NS3h FP 9 and Cy5 interf NS3h 0.93.
`O=C(Nc1ccc2nn(-c3ccccc3)nc2c1)c1ccc(Cl)c([N+](=O)[O-])c1` gave HCV NS3h FP -8 and Cy5 interf NS3h 0.44*.
